{
  "source": "the OligoGym collection",
  "data": [
    {"target": "SLC6A17", "assay": "pooled miR-30 sensor sort-seq; sequence = guide strand", "settings": "shRNA", "values": [
      {"sequence": "TTTCTCAGCATTCTCGACCACA", "sensor-assay potency score (higher = more potent)": -0.65},
      {"sequence": "TTCTCGACCACACACTTCTCAT", "sensor-assay potency score (higher = more potent)": -1.03},
      {"sequence": "TAGTGCCACACACCGATGCTGC", "sensor-assay potency score (higher = more potent)": -1.34},
      {"sequence": "TACATCTCCATGTAGTCCTTTG", "sensor-assay potency score (higher = more potent)": -1.15},
      {"sequence": "TTGTCCTGCTTATTGTAGCTGG", "sensor-assay potency score (higher = more potent)": -0.728},
      {"sequence": "TACTGCAGCTTACTGTTCCAGG", "sensor-assay potency score (higher = more potent)": -0.506},
      {"sequence": "TTCTTGGTTCCATAAATCCAGG", "sensor-assay potency score (higher = more potent)": -1.41}
    ]},
    {"target": "SLC6A18", "assay": "pooled miR-30 sensor sort-seq; sequence = guide strand", "settings": "shRNA", "values": [
      {"sequence": "TGAAGTAAATCACCTTCCCTGT", "sensor-assay potency score (higher = more potent)": -0.768},
      {"sequence": "TTCAGTGTCTGCCGGTACCAGA", "sensor-assay potency score (higher = more potent)": -1.1},
      {"sequence": "ATTAGTTGCTTTGAACCCCAGG", "sensor-assay potency score (higher = more potent)": -0.521},
      {"sequence": "ATTGTCGAAAATCTCCAGCCAG", "sensor-assay potency score (higher = more potent)": -0.569},
      {"sequence": "TTGTCGAAAATCTCCAGCCAGT", "sensor-assay potency score (higher = more potent)": -1.14},
      {"sequence": "TAGAGCTTCTCCTGACGCGAGG", "sensor-assay potency score (higher = more potent)": -1.31},
      {"sequence": "ATGGTGTTGTAGTACAGGCTGA", "sensor-assay potency score (higher = more potent)": -0.98},
      {"sequence": "TGAACAAGTAGATGAGTCCTTT", "sensor-assay potency score (higher = more potent)": -0.149},
      {"sequence": "TTGTAGTACAGGCTGATCAGGA", "sensor-assay potency score (higher = more potent)": -0.436},
      {"sequence": "TTGTATCTCAGTGGCTTCCAGA", "sensor-assay potency score (higher = more potent)": -0.724},
      {"sequence": "TAAACGACACCCACAACCTCGA", "sensor-assay potency score (higher = more potent)": -0.526}
    ]},
    {"target": "SLC6A3", "assay": "pooled miR-30 sensor sort-seq; sequence = guide strand", "settings": "shRNA", "values": [
      {"sequence": "TAGCAGTTGTTGGTGAACTTGT", "sensor-assay potency score (higher = more potent)": -0.216},
      {"sequence": "TTGTTGGTGAACTTGTTGTAGC", "sensor-assay potency score (higher = more potent)": -0.855},
      {"sequence": "TTCGCAAACATAAAAACTGTTG", "sensor-assay potency score (higher = more potent)": -1.05},
      {"sequence": "TTACAGCAACACAAGACACGGC", "sensor-assay potency score (higher = more potent)": 0.179},
      {"sequence": "TTTTGTAGCACAGGTAGGGGAA", "sensor-assay potency score (higher = more potent)": -0.466},
      {"sequence": "TTTTTGTAGCACAGGTAGGGGA", "sensor-assay potency score (higher = more potent)": -0.961},
      {"sequence": "TTTCCTGGTGAGACATACCAGG", "sensor-assay potency score (higher = more potent)": -1.03},
      {"sequence": "TAGATGATGAAGATCAGCCCTG", "sensor-assay potency score (higher = more potent)": -0.145},
      {"sequence": "ATCTGCTGGATGTCGTCGCTGA", "sensor-assay potency score (higher = more potent)": -0.478},
      {"sequence": "TATTCTTGTAAACAAAAACTGC", "sensor-assay potency score (higher = more potent)": -1.01},
      {"sequence": "TATTGATGTGGCACGCACCTGA", "sensor-assay potency score (higher = more potent)": -0.154},
      {"sequence": "TTGGTGAACTTGTTGTAGCTGG", "sensor-assay potency score (higher = more potent)": 0.547}
    ]},
    {"target": "SLC7A11", "assay": "pooled miR-30 sensor sort-seq; sequence = guide strand", "settings": "shRNA", "values": [
      {"sequence": "TAATGGACCAAAGACTTCCAAA", "sensor-assay potency score (higher = more potent)": -1.33},
      {"sequence": "TAAAGTTCTGCGTTTGACCTTT", "sensor-assay potency score (higher = more potent)": 0.169},
      {"sequence": "TACTTCTTCAGTAACAAAGTTG", "sensor-assay potency score (higher = more potent)": -0.481},
      {"sequence": "TTCAGTAACAAAGTTGAGGTAA", "sensor-assay potency score (higher = more potent)": 0.0391},
      {"sequence": "TTTGTATCGAAGATAAATCAGC", "sensor-assay potency score (higher = more potent)": -1.16},
      {"sequence": "TATATGTGTAATGACCTCCAGA", "sensor-assay potency score (higher = more potent)": -0.907},
      {"sequence": "TTTAGGACCATCACTACAGTTA", "sensor-assay potency score (higher = more potent)": -0.265},
      {"sequence": "TTCTTCAGTAACAAAGTTGAGG", "sensor-assay potency score (higher = more potent)": -0.835},
      {"sequence": "TAATACTTGAATCTCTTCCTGA", "sensor-assay potency score (higher = more potent)": 0.636},
      {"sequence": "TAATTAGCTGCATAACTCCAGG", "sensor-assay potency score (higher = more potent)": -0.703}
    ]}
  ]
}
